Test results from PubChem BioAssay (NCATS).
Records with an inconclusive call do not appear. A call without a number means that no potency is given here. A number with no mark means an inactive call. Calls of active or inactive are those of the source. The call rests on the fitted dose curve; in most records, active means well fitted curve in the direction sought with a large enough effect; inconclusive means small, poorly fitted or top-dose-only effect, or another doubt; inactive means no such curve, though single readings can be large; an effect the other way counts as inactive or inconclusive.

Tests used:
SKOV3 = assay: Primary qHTS to identify gynecologic anti-cancer compounds using libraries of approved drugs and bioactive compounds (AID 1345084); settings: Gynecologic cancer cell panel viability, ATPlite luminescence, 48 h; series mostly up to 57.5 µM; further: nearly all actives have a fitted effect of over 55% in size
Outline: (§1)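 Cell viability after 48 h drug treatment, ATPlite luminescence readout; five doses.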

Tov-21-G = assay: as above; settings: Gynecologic cancer cell panel viability, ATPlite luminescence, 48 h; series mostly up to 57.5 µM
Outline: as §1

Tov112D = assay: as above; settings: Gynecologic cancer cell panel viability, ATPlite luminescence, 48 h; series mostly up to 57.5 µM
Outline: as §1

[1] = Drug repurposing screens with cells derived from glioblastoma tumor samples (AID 1345199); settings: GBM patient neurospheres viability, ATP luminescence, 48 h; further: nearly all actives have a fitted effect of over 40% in size; further: potency means the concentration at half of the fitted maximal effect
Outline: (§2)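 Primary testing used CD133+ neurospheres from four GBM patients, seven concentrations, 48 h exposure and ATP-based viability; confirmation added three slower-growing patient lines.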

astro = assay: as above; settings: viability, ATP luminescence, 48 h; series mostly up to 45.9 µM
Outline: as §2

[2] = at 20 µM (top of the series), tumour line C
[3] = at 21.2 µM (top of the series), tumour line B
[4] = at 21.2 µM (top of the series), tumour line D
[5] = at 45.9 µM (top of the series), tumour line B
[6] = at 45.9 µM (top of the series), tumour line D
[7] = at 46.1 µM (top of the series), tumour line C
[8] = at 46 µM (top of the series), tumour line A

SMILES | Potency (SKOV3) | Potency (Tov-21-G) | Potency (Tov112D) | activity, negative = cell killing [1, 2] [%] | activity, negative = cell killing [1, 3] [%] | activity, negative = cell killing [1, 4] [%] | Potency (astro) | activity, negative = cell killing [1, 5] [%] | activity, negative = cell killing [1, 6] [%] | activity, negative = cell killing [1, 7] [%] | Potency ([1]; tumour line A) | Potency ([1]; tumour line D) | activity, negative = cell killing [1, 8] [%]
O=C1OC(CN2CCOCC2)CN1/N=C/c1ccc([N+](=O)[O-])o1 (stereo not given) | inactive | inactive | inactive | -25.2 | 2.66 | -3.22 | inactive |  |  |  |  |  | 
C[N+]12CCC(CC1)C(OC(=O)C(O)(c1ccccc1)c1ccccc1)C2 (stereo not given) | inactive | inactive | inactive | -3.46 | -10.6 | -5.49 | inactive |  |  |  |  |  | 
CC(=O)Nc1ncc([N+](=O)[O-])s1 | inactive | inactive | inactive |  |  |  | inactive | -7.38 | -8.31 | -21.7 |  |  | 
CC(C)Cn1cnc2c1c(=O)n(C)c(=O)n2C | inactive | inactive | inactive |  |  |  | inactive | -4.91 | -3.1 | -1.11 |  |  | 
COc1ccc(C(=O)c2ccccc2O)c(O)c1 | inactive | inactive | inactive | -19.6 | 4.62 | -15.3 | inactive |  |  |  |  |  | 
O=[N+]([O-])c1ccc(/C=N\O)o1 | inactive | inactive | inactive |  |  |  | inactive | -7.45 | -31.7 | 1.04 |  |  | 
FC1(F)C(F)(F)C(F)(F)C2(F)C(F)(F)C(F)(F)C(F)(F)C(F)(F)C2(F)C1(F)F (stereo not given) | inactive | inactive | inactive |  |  |  | inactive | -14.2 | -0.34 | -17 |  |  | 
COP(=O)(OC)OC(c1ccc(Cl)cc1)P(=O)(OC)OC (stereo not given) | inactive | inactive | inactive |  |  |  | inactive | -15.7 | -14.1 | -24.8 |  |  | 
CCCCC(CC)CN1CN(CC(CC)CCCC)CC(C)(N)C1 (stereo not given) | inactive | inactive | inactive | -6.58 | -11 | -24 | inactive |  |  |  |  |  | 
C=CCN1CCc2nc(N)sc2CC1 | inactive | inactive | inactive |  |  |  | inactive | -26.9 | -19.4 | -3.6 |  |  | 
O=C1c2cccc3c2[C@H](CCC3)CN1[C@@H]1CN2CCC1CC2 | inactive | inactive | inactive |  |  |  | inactive | -28.4 |  |  | 11.2 µM (active) | 11.2 µM (active) | 
Oc1ccccc1C=NCc1ccccc1 | inactive | inactive | inactive |  |  |  | inactive | -13.2 | -14.3 | -2.77 |  |  | 
Cl/C(=C\n1cncn1)c1ccc(Cl)cc1Cl | inactive | inactive | inactive |  |  |  | inactive | -7.02 | -2.18 | -23.5 |  |  | 
NC1CCN(c2nc3c(cc2F)c(=O)c(C(=O)O)cn3-c2ccc(F)cc2F)C1 (stereo not given) | inactive | inactive | inactive |  |  |  | inactive | -3.86 | -30 |  |  |  | -29.1
Nc1nc(-c2ccccc2)c(Br)c(=O)[nH]1 | inactive | inactive | inactive |  |  |  | inactive | -8.97 | -11.4 |  |  |  | -28.3
O=C(O)C1(C(=O)O)CCC1.[NH2-].[NH2-].[Pt+2] | inactive | inactive | inactive |  |  |  | inactive | -20.6 | -8.04 | -13.1 |  |  | 
CC(CNC1CCCCC1)OC(=O)c1ccccc1 (stereo not given) | inactive | inactive | inactive | 10.5 | -8.26 | -19.5 | inactive |  |  |  |  |  | 
Cc1ccccc1OCC(O)CO (stereo not given) | inactive | inactive | inactive |  |  |  | inactive | -8.02 | -9.22 | -19.6 |  |  | 
OC[C@H]1O[C@@H](Oc2ccc(O)cc2)[C@H](O)[C@@H](O)[C@@H]1O | inactive | inactive | inactive |  |  |  | inactive | 0.949 | 7.3 | -9.99 |  |  | 
c1ccc(CC2=NCCN2)cc1 | inactive | inactive | inactive | -9.44 | -1.18 | -24.9 | inactive |  |  |  |  |  | 
